PubChem BioAssay (NCI)
The panel holds about 79,000 compounds, 15% with a hit somewhere; the sample as a whole holds those more often. Calls of active or inactive are those of the source. Cut-off read from the data, not from the text of the source: active = growth inhibition above about 70%; inactive = the rest.

Legend:
[1] = NCI Yeast Anticancer Drug Screen. Data for the wt1 strain (AID 149);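 note: 0% = growth of vehicle-treated wt1 cultures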; details: S. cerevisiae wt1 strain (SPY 50644) growth inhibition, hits give high values
How it was run: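 Readout: yeast growth inhibition, normalised to vehicle controls, in the wt1 strain exposed to test compounds.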

[2] = NCI Yeast Anticancer Drug Screen. Data for the rad50EPP+ strain (AID 151);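 note: 0% = growth of vehicle-treated control cultures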; details: S. cerevisiae rad50 mutant strain, hits give high values
How it was run: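 Exposing the rad50EPP+ strain to each compound, growth was compared with vehicle-only cultures to give inhibition.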

[3] = NCI Yeast Anticancer Drug Screen. Data for the rad50 strain (AID 155);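 note: 0% = growth of vehicle-only cultures of the same strain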; details: S. cerevisiae rad50 strain growth inhibition, hits give high values
How it was run: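 Compounds were tested on a yeast strain with an engineered DNA damage repair alteration; the reported value is growth inhibition normalised to vehicle treatment.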

[4] = NCI Yeast Anticancer Drug Screen. Data for the mec2-1 strain (AID 157); details: S. cerevisiae mec2-1 strain, hits give high values
How it was run: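 Readout is yeast growth inhibition, normalised to vehicle-treated controls, in the mec2-1 strain exposed to compound.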

[5] = NCI Yeast Anticancer Drug Screen. Data for the rad14 strain (AID 159);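 note: 0% = growth of vehicle-treated control cultures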; details: S. cerevisiae rad14 strain growth inhibition, hits give high values
How it was run: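 Compound-treated yeast with a defined DNA-repair lesion; growth inhibition normalised to vehicle-treated cultures.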

[6] = NCI Yeast Anticancer Drug Screen. Data for the sgs1 mgt1 strain (AID 161);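 note: 0% = growth of cultures given vehicle only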; details: S. cerevisiae sgs1 mgt1 strain, hits give high values
How it was run: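 Growth of a repair-deficient yeast mutant was monitored after compound treatment and expressed as inhibition relative to vehicle-treated cultures.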

[7] = NCI Yeast Anticancer Drug Screen. Data for the cln2 rad14 strain (AID 165);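 note: 0% = growth equal to vehicle treated cultures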; details: S. cerevisiae cln2 rad14 strain, hits give high values
How it was run: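 Relative to vehicle controls, growth inhibition of compound-treated cln2 rad14 yeast was recorded.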

[8] = NCI Yeast Anticancer Drug Screen. Data for the bub3 strain (AID 167); details: S. cerevisiae bub3 mutant strain, hits give high values
How it was run: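 Growth of a checkpoint-deficient yeast mutant is measured after compound exposure. Values represent inhibition relative to vehicle.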

[9] = NCI Yeast Anticancer Drug Screen. Data for the wt2 strain (AID 169);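 note: 0% = growth of vehicle-treated yeast cultures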; details: S. cerevisiae wt2 strain growth inhibition, hits give high values
How it was run: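 Values express reduction in yeast growth under compound treatment, referenced to vehicle-treated cells.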

[10] = NCI Yeast Anticancer Drug Screen. Data for the mlh1 strain (AID 171);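 note: 0% = growth of vehicle-treated control cultures of the same strain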; details: S. cerevisiae mlh1 strain growth inhibition, hits give high values
How it was run: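 Steps: expose the defined-mutant yeast strain to compound; expose a parallel culture to vehicle; measure growth; express compound effect as inhibition relative to the vehicle culture.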

[11] = NCI Yeast Anticancer Drug Screen. Data for the sgs1 strain (AID 173);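 note: 0% = growth of vehicle-only control cultures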; details: S. cerevisiae sgs1 mutant, hits give high values
How it was run: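 Treat defined-mutant yeast with compound; measure growth; calculate inhibition relative to vehicle-treated cells.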

[12] = NCI Yeast Anticancer Drug Screen. Data for the mlh1 rad18 strain (AID 175); details: S. cerevisiae mlh1 rad18 strain growth inhibition, hits give high values
How it was run: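 Test agents were incubated with a yeast strain of defined genotype (DNA damage repair defect). Inhibition of growth was derived by comparison with vehicle-exposed cultures.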

[13] = NCI Yeast Anticancer Drug Screen. Data for the rad18 strain (AID 177); details: S. cerevisiae rad18 mutant growth inhibition, hits give high values
How it was run: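 A genetically defined yeast mutant impaired in DNA damage repair was treated with test compounds, then its growth was measured against cultures receiving vehicle alone.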

[14] = NCI Yeast Anticancer Drug Screen. Data for the mgt1 strain (AID 153); details: S. cerevisiae mgt1 mutant growth inhibition, hits give high values
How it was run: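 Genetically defined yeast (mgt1) treated with compound; inhibition of growth expressed against vehicle-treated controls.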

[15] = NCI Yeast Anticancer Drug Screen. Data for the CLN2oe strain (AID 163);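 note: 0% = growth of vehicle-only control cultures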; details: S. cerevisiae CLN2oe strain, hits give high values
How it was run: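 Values reflect how much compound exposure reduced yeast growth, referenced to vehicle-exposed cells. Assay organism is a strain with a defined genetic change affecting cell-cycle control.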

[16] = at 5.0 µM (retest, dose inferred, filed as 0.5)
[17] = at 50.0 µM (retest, dose inferred, filed as 5.0)

Measured: growth inhibition

CCCCCCCCC/C=C/C=C/C(=O)NCC(=O)NC1C(O)C(O)C(Nc2ncnc3nc[nH]c23)OC1C(O)CO (stereo unspecified)
inactive: [1]; at 1.2 µM -41% | [1]; at 3.7 µM -23% | [1]; at 11.0 µM -27% | [1]; at 33.0 µM 33% | [1]; at 100.0 µM 20% | [2]; at 1.2 µM -19% | [2]; at 3.7 µM -17% | [2]; at 11.0 µM -15% | [2]; at 33.0 µM -36% | [2]; at 100.0 µM -48% | [3]; at 1.2 µM -53% | [3]; at 3.7 µM -47% | [3]; [16] 47% | [3]; at 11.0 µM -52% | [3]; at 33.0 µM -75% | [3]; at 50.0 µM 16.9% | [3]; at 100.0 µM -24% | [4]; at 1.2 µM -61% | [4]; at 3.7 µM -30% | [4]; [16] 9% | [4]; at 11.0 µM 14% | [4]; at 33.0 µM -11% | [4]; [17] 43% | [4]; at 50.0 µM 6.95% | [4]; at 100.0 µM -27% | [5]; at 1.2 µM -17% | [5]; at 3.7 µM -5% | [5]; at 11.0 µM -8% | [5]; at 33.0 µM 8% | [5]; at 100.0 µM 51% | [6]; [16] 2% | [6]; [17] -55% | [6]; at 50.0 µM 69.2% | [7]; [16] -1% | [7]; [17] -13% | [7]; at 50.0 µM 10.8% | [8]; at 1.2 µM -64% | [8]; at 3.7 µM -38% | [8]; [16] 5% | [8]; at 11.0 µM -58% | [8]; at 33.0 µM 5% | [8]; [17] -16% | [8]; at 50.0 µM 24.9% | [8]; at 100.0 µM 3% | [9]; at 1.2 µM 7% | [9]; at 3.7 µM 24% | [9]; at 11.0 µM 53% | [9]; at 33.0 µM 61% | [9]; at 100.0 µM 56% | [10]; at 1.2 µM -44% | [10]; at 3.7 µM -38% | [10]; at 11.0 µM -50% | [10]; at 33.0 µM 18% | [10]; at 100.0 µM -29% | [11]; at 1.2 µM -21% | [11]; at 3.7 µM 8% | [11]; at 11.0 µM 14% | [11]; at 33.0 µM 65% | [11]; at 100.0 µM 59% | [12]; [16] 20% | [12]; [17] 41% | [12]; at 50.0 µM 49.4% | [13]; at 1.2 µM -7% | [13]; at 3.7 µM 7% | [13]; at 11.0 µM 21% | [13]; at 33.0 µM 53% | [13]; at 100.0 µM 48%
active: [3]; [17] 83%

O=C1C=CC(=O)c2c(O)c(Nc3ccc(OC(F)(F)F)cc3)c(Cl)c(O)c21
inactive: [1]; at 1.2 µM 23% | [1]; at 3.7 µM 22% | [1]; at 11.0 µM 26% | [1]; at 33.0 µM 50% | [2]; at 1.2 µM 2% | [2]; at 3.7 µM 8% | [2]; at 11.0 µM 21% | [14]; at 1.2 µM 9% | [14]; at 3.7 µM 16% | [14]; at 11.0 µM 16% | [14]; at 33.0 µM 50% | [3]; at 1.2 µM -16% | [3]; at 3.7 µM -15% | [3]; [16] 4% | [3]; at 11.0 µM 4% | [3]; at 33.0 µM 67% | [3]; [17] 46% | [3]; at 50.0 µM 42% | [4]; at 1.2 µM -7% | [4]; at 3.7 µM -3% | [4]; [16] 9% | [4]; at 11.0 µM 8% | [4]; at 50.0 µM 46.8% | [5]; at 1.2 µM 2% | [5]; at 3.7 µM 4% | [5]; at 11.0 µM 6% | [5]; at 33.0 µM 32% | [6]; [16] 35% | [6]; [17] 49% | [15]; at 1.2 µM -8% | [15]; at 3.7 µM 0% | [15]; at 11.0 µM -5% | [15]; at 33.0 µM 12% | [7]; [16] 19% | [7]; [17] 32% | [7]; at 50.0 µM 37.9% | [8]; at 1.2 µM -17% | [8]; at 3.7 µM -8% | [8]; [16] 26% | [8]; at 11.0 µM 1% | [8]; at 33.0 µM 48% | [8]; [17] 65% | [9]; at 1.2 µM -5% | [9]; at 3.7 µM -6% | [9]; at 11.0 µM -6% | [9]; at 33.0 µM 21% | [10]; at 1.2 µM 0% | [10]; at 3.7 µM 6% | [10]; at 11.0 µM 13% | [10]; at 33.0 µM 37% | [11]; at 1.2 µM 34% | [11]; at 3.7 µM 32% | [11]; at 11.0 µM 58% | [11]; at 33.0 µM 62% | [12]; [16] 13% | [12]; at 50.0 µM 68.7% | [13]; at 1.2 µM -2% | [13]; at 3.7 µM -2% | [13]; at 11.0 µM 4% | [13]; at 33.0 µM 45%
active: [1]; at 100.0 µM 94% | [2]; at 33.0 µM 70% | [2]; at 100.0 µM 93% | [14]; at 100.0 µM 94% | [3]; at 100.0 µM 89% | [4]; at 33.0 µM 78% | [4]; [17] 79% | [4]; at 100.0 µM 94% | [5]; at 100.0 µM 92% | [6]; at 50.0 µM 73% | [15]; at 100.0 µM 83% | [8]; at 50.0 µM 82.2% | [8]; at 100.0 µM 91% | [9]; at 100.0 µM 93% | [10]; at 100.0 µM 87% | [11]; at 100.0 µM 96% | [12]; [17] 76% | [13]; at 100.0 µM 92%

CC(O)C(O)C(O)C(/C=N\Nc1ccccc1)=N/Nc1ccccc1 (stereo unspecified)
active: [1]; at 100.0 µM 96% | [14]; at 100.0 µM 99% | [3]; at 50.0 µM 97.8% | [3]; at 100.0 µM 98%
inactive: [1]; at 1.2 µM 4% | [1]; at 3.7 µM 9% | [1]; at 11.0 µM 13% | [1]; at 33.0 µM 8% | [2]; at 1.2 µM 14% | [2]; at 3.7 µM 26% | [2]; at 11.0 µM 39% | [2]; at 33.0 µM 50% | [2]; at 100.0 µM 50% | [14]; at 1.2 µM 6% | [14]; at 3.7 µM 9% | [14]; at 11.0 µM 10% | [14]; at 33.0 µM 47% | [3]; at 1.2 µM 5% | [3]; at 3.7 µM 5% | [3]; [16] 19% | [3]; at 11.0 µM 10% | [3]; at 33.0 µM 63% | [3]; [17] 51% | [4]; at 1.2 µM -4% | [4]; at 3.7 µM 1% | [4]; [16] -5% | [4]; at 11.0 µM 11% | [4]; at 33.0 µM 46% | [4]; [17] 51% | [4]; at 50.0 µM 58.3%
